Data on 27 molecules can be found in publication PMC4336329 (PLoS ONE, 2015).

In all, about 310,000 compounds went through this assay and about 14,000 (4.5%) showed an effect of 50% or more. The effect is printed as a negative number. Only a selection was taken, and strong results are over-represented in it overall.
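Note: peak tail current of the secondary pulse compared with the same well before compound.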

Sequence of human ether-à-go-go-related gene (hERG) potassium channel (Q12809 whole entry, looked up): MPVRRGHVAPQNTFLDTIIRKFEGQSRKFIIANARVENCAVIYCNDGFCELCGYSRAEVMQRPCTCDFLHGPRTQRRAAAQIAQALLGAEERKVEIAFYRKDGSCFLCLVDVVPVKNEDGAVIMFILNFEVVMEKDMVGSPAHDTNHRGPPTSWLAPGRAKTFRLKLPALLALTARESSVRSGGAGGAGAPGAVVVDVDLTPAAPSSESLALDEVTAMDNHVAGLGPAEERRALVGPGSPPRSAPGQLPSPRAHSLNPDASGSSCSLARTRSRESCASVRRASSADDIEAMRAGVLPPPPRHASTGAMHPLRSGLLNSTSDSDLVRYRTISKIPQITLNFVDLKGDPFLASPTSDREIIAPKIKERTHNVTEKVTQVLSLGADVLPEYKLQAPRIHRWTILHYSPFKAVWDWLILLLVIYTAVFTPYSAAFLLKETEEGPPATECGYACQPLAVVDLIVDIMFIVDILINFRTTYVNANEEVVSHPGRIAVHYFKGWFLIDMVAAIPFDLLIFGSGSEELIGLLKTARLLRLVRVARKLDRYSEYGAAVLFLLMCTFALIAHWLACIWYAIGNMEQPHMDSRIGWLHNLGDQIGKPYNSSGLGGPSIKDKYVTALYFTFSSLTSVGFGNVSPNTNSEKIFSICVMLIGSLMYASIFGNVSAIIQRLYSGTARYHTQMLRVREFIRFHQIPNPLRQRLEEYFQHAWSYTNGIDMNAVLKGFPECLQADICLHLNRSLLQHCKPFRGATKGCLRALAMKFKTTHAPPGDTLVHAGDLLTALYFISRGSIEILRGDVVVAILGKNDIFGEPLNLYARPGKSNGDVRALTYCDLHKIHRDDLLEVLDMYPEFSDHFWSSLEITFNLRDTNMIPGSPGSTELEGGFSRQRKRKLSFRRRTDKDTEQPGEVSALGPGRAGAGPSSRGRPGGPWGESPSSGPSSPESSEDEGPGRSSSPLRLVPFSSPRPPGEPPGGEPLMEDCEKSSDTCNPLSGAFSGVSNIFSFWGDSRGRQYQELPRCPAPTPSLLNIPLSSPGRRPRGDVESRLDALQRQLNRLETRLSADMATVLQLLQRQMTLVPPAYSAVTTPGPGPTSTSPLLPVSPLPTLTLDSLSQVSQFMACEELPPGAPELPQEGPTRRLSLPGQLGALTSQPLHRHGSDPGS

The test concerns the target human ether-à-go-go-related gene (hERG) potassium channel (human, UniProt Q12809). In words: primary screen, population patch clamp on CHO cells stably expressing hERG; higher = less effect of the substance.
Take `COc1ccc(CCNC(=O)c2nnc(CS(=O)(=O)c3ccccc3)o2)cc1OC`: the “hERG current change (%, negative = inhibition) at 10uM” value came to -6.44%.

For `CCOc1ccc(S(=O)(=O)N2CCCCC2)cc1NC(=O)CSCc1c(C)noc1C`, the “hERG current change (%, negative = inhibition) at 10uM” value is -39.5%. For `O=C(CSc1nnc(-c2ccco2)o1)NC(=O)Cc1ccccc1` the value was -5.31%; for `N/C(=N\OC(=O)Cc1ccc([N+](=O)[O-])cc1)c1ccc([N+](=O)[O-])cc1`, -24.4%; for `CCCCOc1ccc(/C=N/NC(=S)Nc2cccc(C)c2C)cc1`, -15.8%.

Turning to `O=C(CCn1nc(-c2ccccc2)ccc1=O)N1CCCC1`, the “hERG current change (%, negative = inhibition) at 10uM” value is listed as -45%. With `CCOCCCN(C)C1CCN(C(=O)c2oc3ccccc3c2NC(=O)c2cccc([N+](=O)[O-])c2)CC1`, the “hERG current change (%, negative = inhibition) at 10uM” value is -79.7%. On to `CCOc1ccc(NS(=O)(=O)c2ccc(NC(=O)C3CCCO3)cc2)cc1` (stereo not drawn), for which the “hERG current change (%, negative = inhibition) at 10uM” value is listed as 20.7%.

Regarding `Cc1nc2ncnn2c(N2CCC(C(=O)NC3CCCC3)CC2)c1Cc1ccccc1`, the “hERG current change (%, negative = inhibition) at 10uM” value is on record as -57.4%.

For the molecule `O=C(CCn1nc(-c2ccc(Cl)cc2)ccc1=O)N1CCN(c2ccc(F)cc2)CC1`, the “hERG current change (%, negative = inhibition) at 10uM” value is listed as -52.9%. For `Cc1cc(OCC(=O)N2CCOCC2)c(C(C)C)cc1Cl` the value was -4.17%; for `O=C(CCCC(=O)N(CC(=O)NC1CCCCC1)Cc1ccccc1)Nc1ccccn1`, -6.57%. As for `Cc1ccc(Nc2nc3ccccc3n3cnnc23)cc1C`, the “hERG current change (%, negative = inhibition) at 10uM” value is recorded as 15.5%. The value for `CC(=O)c1nn(-c2cccc(Br)c2)cc1C(=O)c1ccc(Br)cc1` was 12.7%; that for `O=C(C1=C(O)C(=O)N(c2ncccn2)C1c1cccs1)c1ccco1` (stereo not drawn) was 14.3%; that for `O=C(c1cccs1)N(C(=O)c1cccs1)c1ccccn1` was 9.68%. As for `CCN(CC)c1ccc2cc(C(=O)NCc3ccc(F)cc3)c(=N)oc2c1`, the “hERG current change (%, negative = inhibition) at 10uM” value is reported as -23.4%.

Consider `COc1ccccc1CN1CCN(C(CC(C)C)c2nnnn2Cc2cccs2)CC1.Cl` (stereo not drawn), for which the “hERG current change (%, negative = inhibition) at 10uM” value is given as -57.9%.

As for `O=C(COc1ccc([N+](=O)[O-])cc1)Nc1ccc(N2CCN(C(=O)c3ccco3)CC2)cc1`, the “hERG current change (%, negative = inhibition) at 10uM” value is given as 6.27%. As to `COc1ccc(CCNC(=O)CCCN2C(=O)c3ccccc3C2=O)cc1`, the “hERG current change (%, negative = inhibition) at 10uM” value worked out at 2.74%. The value for `O=C(O)COCc1nc2ccccc2s1` was -7.92%.

In the case of `CCN(CC)CCN(Cc1cc2cccc(C)c2[nH]c1=O)C(=S)Nc1ccccc1`, the “hERG current change (%, negative = inhibition) at 10uM” value is reported as -66.2%.

In the case of `O=[N+]([O-])c1ccc(Sc2n[nH]c(-c3ccncc3)n2)nc1`, the “hERG current change (%, negative = inhibition) at 10uM” value was 14.4%. In the case of `O=C(Nc1cccc2c1CCCC2)C1CCCN(S(=O)(=O)c2cccc3nonc23)C1` (stereo not drawn), the “hERG current change (%, negative = inhibition) at 10uM” value was -1.23%. For `CN(C)CCNc1ccc(-c2nn(C)c(=O)c3ccccc23)cc1[N+](=O)[O-]`, the “hERG current change (%, negative = inhibition) at 10uM” value came out at -1.47%.

As for `O=C(C1CCN(S(=O)(=O)c2ccc(Br)s2)CC1)N1CCN(c2ccccc2)CC1`, the “hERG current change (%, negative = inhibition) at 10uM” value is reported as -10.5%. Regarding `Cc1ccc(C(=O)Nc2ccccc2SCC2CSc3nc4ccccc4c(=O)n32)cc1` (stereo not drawn), the “hERG current change (%, negative = inhibition) at 10uM” value was -68.4%.
